Reference: PubChem BioAssay (EPA / NIEHS)
The source made the active and inactive calls. Rule for the calls: active = hit-call score of the fitted dose curve at least 0.9, where 1 is the maximum; inactive = score below 0.9.

Experiments:
Conditions in all cases: mRNA level, 48 h; actives raise or lower the signal
[1] = read-out: Bcl-2 (BAD) gene, BAD (gene 572); experiment: LTEA_HepaRG_BAD: Life Technologies and Expression Analysis (LTEA) Assay for Bcl-2 (BAD) gene using HepaRG (AID 2283469)
Method in brief: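 Activity values reflect up- or down-regulation of BAD mRNA in human HepaRG hepatic cells treated 48 h in serum-free medium, with eight-point half-log dosing capped at 100 uM and 0.5% DMSO vehicle.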

[2] = read-out: Bcl-2 (BAX) gene, BAX (gene 581); experiment: LTEA_HepaRG_BAX: Life Technologies and Expression Analysis (LTEA) Assay for Bcl-2 (BAX) gene using HepaRG (AID 2283470)
Method in brief: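 qRT-PCR read-out of BAX mRNA, normalized to three housekeeping genes, after 48 h chemical exposure of human HepaRG cells in serum-free induction medium; eight-point half-log series, top 100 uM, 0.5% DMSO vehicle; bidirectional fit versus DMSO.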

[3] = read-out: adenosine kinase (ADK) gene, ADK (gene 132); experiment: LTEA_HepaRG_ADK: Life Technologies and Expression Analysis (LTEA) Assay for adenosine kinase (ADK) gene using HepaRG (AID 2283471)
Method in brief: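 Read-out is ADK transcript level measured by qRT-PCR and normalised to three housekeeping genes. Cells are human HepaRG, dosed for 48 h at up to 100 uM in 0.5% DMSO. Gain or loss of signal is fitted against DMSO controls.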

[4] = read-out: Alpha-fetoprotein (AFP) gene, AFP (gene 174); experiment: LTEA_HepaRG_AFP: Life Technologies and Expression Analysis (LTEA) Assay for Alpha-fetoprotein (AFP) gene using HepaRG (AID 2283472)
Method in brief: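 qRT-PCR (Fluidigm TaqMan) readout of AFP transcript, normalized to three housekeeping genes, fitted bidirectionally against 0.5% DMSO baseline. HepaRG cells received chemicals for 48 h in serum-free induction medium, top concentration 100 uM, half-log steps.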

BCL2L11 (gene 10018) = experiment: LTEA_HepaRG_BCL2L11: Life Technologies and Expression Analysis (LTEA) Assay for Bcl-2 (BCL2L11) gene using HepaRG (AID 2283473)
Method in brief: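 BCL2L11 transcript levels are measured by Fluidigm qRT-PCR, normalized to three housekeeping genes. HepaRG cultures were plated 48 h, then treated 48 h with test chemical (top 100 uM, half-log, 0.5% DMSO vehicle); curves were fitted bidirectionally against DMSO.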

[5] = read-out: Apolipoprotein A-V (APOA5) gene, APOA5 (gene 116519); experiment: LTEA_HepaRG_APOA5: Life Technologies and Expression Analysis (LTEA) Assay for Apolipoprotein A-V (APOA5) gene using HepaRG (AID 2283474)
Protocol: LTEA_HepaRG is a cell based, multiplexed-readout assay that uses HepaRG, a human liver cell line, with measurements taken at 48 hours after chemical dosing on a 96-well plate.LTEA_HepaRG_APOA5 is one of 102 assay component(s) measured in the LTEA HepaRG cell culture assay. It is a marker of Steatosis.Data from the assay component LTEA_HepaRG_APOA5 was analyzed into 1 endpoint. This assay endpoint, LTEA_HepaRG_APOA5, was analyzed with bidirectional fitting relative to DMSO as the negative control and baseline of activity. Using a type of inducible reporter, measures of mRNA induction for gain or loss-of-signal activity can be used to understand regulation of transcription factor activity. To generalize the intended target to other relatable targets, this assay endpoint is annotated to the apolipoprotein intended target family, where the subfamily is Steatosis.
A total of 1060 chemcials from the ToxCast library were tested in eight-point concentration-response experiments. Cell culture and cytotoxicity assays were conducted at Thermo Fisher Scientific's Custom Services facility (Madison, WI). […] Fluidigm's 96.96 Dynamic ArrayTM (Fluidigm, Amsterdam, the Netherlands) technology was used for gene expression analyses by quantitative reverse transcription polymerase chain reaction (qRT-PCR, performed by Quintiles/Expression Analysis, Durham, NC)89. […]

[6] = read-out: Apoptosis regulator Bcl-2 (Homo sapiens) (UniProt P10415); experiment: LTEA_HepaRG_BCL2: Life Technologies and Expression Analysis (LTEA) Assay for Bcl-2 gene using HepaRG (AID 2283475);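 note: BCL2 transcript by TaqMan qRT-PCR normalised to ACTB GAPDH and POLR2A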
Method in brief: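 qRT-PCR read-out (Fluidigm TaqMan) of BCL2 transcript, normalised to three housekeeping genes, after 48 h chemical exposure of HepaRG cells; 8-point half-log series, top 100 uM, 0.5% DMSO vehicle. Gain or loss of signal fitted relative to DMSO baseline.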

[7] = read-out: Bcl-2 (BID) gene, BID (gene 637); experiment: LTEA_HepaRG_BID: Life Technologies and Expression Analysis (LTEA) Assay for Bcl-2 (BID) gene using HepaRG (AID 2283476)
Method in brief: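 HepaRG, 48 h exposure, 8-pt half-log series, top 100 uM, 0.5% DMSO vehicle, duplicates. Readout: BID mRNA by TaqMan qRT-PCR; housekeeping-normalized; bidirectional curve fit vs DMSO baseline.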

Caspase-3 (Homo sapiens) = Caspase-3 (Homo sapiens) (UniProt P42574); experiment: LTEA_HepaRG_CASP3: Life Technologies and Expression Analysis (LTEA) Assay for cysteine-aspartic acid protease (CASP3) using HepaRG (AID 2283477)
Method in brief: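 Expression of CASP3 was quantified by TaqMan qRT-PCR against three housekeeping genes (ACTB, GAPDH, POLR2A), bidirectionally versus 0.5% DMSO. HepaRG cultures received compounds in duplicate, top 100 uM with half-log steps, for 48 h in serum-free induction medium.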

[8] = read-out: Cytochrome P450 (CYP24A1), CYP24A1 (gene 1591); experiment: LTEA_HepaRG_CYP24A1: Life Technologies and Expression Analysis (LTEA) Assay for Cytochrome P450 (CYP24A1) using HepaRG (AID 2283478)
Method in brief: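 mRNA of CYP24A1 quantified by TaqMan qRT-PCR (ACTB/GAPDH/POLR2A normalization) after 48 h chemical exposure of HepaRG cells, top concentration 100 uM, half-log steps, 0.5% DMSO vehicle, duplicates. Curves fitted bidirectionally against DMSO baseline.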

Measured: outcome

Chain of Caspase-3 (Homo sapiens) (P42574 whole entry, looked up): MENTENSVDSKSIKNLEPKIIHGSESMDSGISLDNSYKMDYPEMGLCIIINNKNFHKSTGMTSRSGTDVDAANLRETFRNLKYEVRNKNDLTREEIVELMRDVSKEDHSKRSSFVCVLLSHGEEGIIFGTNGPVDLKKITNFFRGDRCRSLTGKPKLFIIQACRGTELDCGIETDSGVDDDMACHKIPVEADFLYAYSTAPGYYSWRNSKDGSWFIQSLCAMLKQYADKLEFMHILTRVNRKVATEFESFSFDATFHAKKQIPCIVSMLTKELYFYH
Chain of Apoptosis regulator Bcl-2 (Homo sapiens) (P10415 whole entry, looked up): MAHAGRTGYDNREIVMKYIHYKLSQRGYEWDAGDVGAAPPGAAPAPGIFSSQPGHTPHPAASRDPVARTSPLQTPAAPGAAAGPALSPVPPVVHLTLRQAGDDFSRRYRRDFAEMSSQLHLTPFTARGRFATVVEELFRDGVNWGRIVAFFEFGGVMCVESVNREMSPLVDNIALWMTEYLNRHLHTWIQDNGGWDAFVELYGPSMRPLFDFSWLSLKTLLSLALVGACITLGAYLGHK

O=C(O)c1ccc([N+](=O)[O-])cc1
inactive: all assays above
